# This excerpt belongs to a sample that is enriched for hits.
# IDE exosite inh – insulin-degrading enzyme (human) exo-site inhibition. purified IDE, FL-6b probe fluorescence polarization; active compounds read low. z-score at 20 µM. 17,000 compounds, 6.3% hits. AID 1259349;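 active = z-score of -3 or lower, meaning strong loss of probe binding signal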;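 note: His-tagged human IDE residues 42-1019 made in E. coli with 30 nM FL-6b probe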
# Starred values were filed as active, the others as inactive; ! = not active in a repeat.
SMILES,IDE exosite inh
O=C(NC1CCCC1)[C@H]1[C@H](CO)[C@H]2Cn3c(ccc(C4=CCCCC4)c3=O)[C@@H]1N2CC1CC1,-0.42
O=C(Cc1cccnc1)N1CC(=O)N2[C@@H](CO)[C@@H](c3ccc(C#CC4CC4)cc3)[C@@H]2C1,-1.1
C[C@@H]1CC(=O)N[C@@H](c2ccccc2)C/C=C\C[C@H](c2ccc3c(c2)OCO3)NC1=O,0.4
Cc1ccc(-c2ccc([C@@H]3[C@H]4CN(C(=O)c5cccnc5)CC(=O)N4[C@H]3CO)cc2)cc1,-3.6*
O=C(O)[C@@H]1[C@@H](CO)[C@@H]2Cn3c(ccc(-c4cccc(F)c4)c3=O)[C@@H]2N1C(=O)c1ccccn1,0.53
COc1ccc(C#Cc2ccc([C@H]3[C@@H](CO)N4C(=O)CN(C(C)=O)C[C@H]34)cc2)cc1,1.7
CCS(=O)(=O)N1[C@H](C#N)[C@@H](c2ccc(C3=CCCCC3)cc2)[C@H]1CO,3
COc1ccc(C#Cc2ccc([C@@H]3[C@H]4CN(Cc5ccncc5)CCCCN4[C@H]3CO)cc2)cc1,4.9
Cc1cccc(S(=O)(=O)N2CCCCN3[C@H](CO)[C@H](c4ccc(-c5ccncc5)cc4)[C@H]3C2)c1,1.5
COc1ccc(S(=O)(=O)N2[C@@H]3CNC[C@H]2C3c2ccc(-c3ccccc3OC)cc2)cc1 (stereo not given in full),-3.6*!
COc1ccccc1-c1ccc([C@H]2[C@@H](C#N)N(C(=O)C3CCC3)[C@@H]2CO)cc1,-4.8*
Cc1ccc(-c2ccc([C@@H]3[C@H]4CN(C(=O)CN5CCOCC5)CC(=O)N4[C@H]3CO)cc2)cc1,-2.1
CC(C)[C@@H]1C(=O)NCCC=CC[C@@H](C)Oc2ccccc2C(=O)N1C (mixture of isomers),-0.46
O=C(c1ccccn1)N1C[C@H]2[C@@H](c3ccccc31)[C@H](CO)N2C(=O)Nc1ccccc1Cl,1.7
COc1cccc(C#Cc2ccc([C@@H]3[C@@H](C#N)N[C@@H]3CO)cc2)c1,0.36
Cc1cccc(-c2ccc([C@H]3[C@@H](CO)N4CCCCN(Cc5cncnc5)C[C@@H]34)cc2)c1,-1.1
CCCC(=O)Nc1ccc2c(c1)OC[C@@H](C)NC[C@@H](C)[C@@H](OC)CN(C)C2=O,0.051
C[C@H]1CN([C@@H](C)CO)C(=O)c2cc(/C=C/c3ccccc3)cnc2O[C@@H]1CN(C)S(=O)(=O)c1ccccc1F,-0.071
Cc1ccc(-c2ccc([C@@H]3[C@@H](CO)N4C(=O)CN(C(=O)c5cccnc5)C[C@@H]34)cc2)cc1,-3.6*
Fc1cccc(CN2[C@@H]3CNC[C@H]2C3c2ccc(-c3ccncc3)cc2)c1 (stereo not given in full),-0.99
CCCC#Cc1ccc([C@@H]2[C@@H](CO)N3C(=O)CN(C(=O)c4ccncc4)C[C@H]23)cc1,-0.29
O=C(C[C@@H]1CC[C@@H]2[C@H](COC[C@H](O)CN2C(=O)Nc2ccc(F)cc2)O1)NC1CCC1,0.86
Cc1ccc(-c2ccc([C@@H]3[C@H]4CN(C(=O)Nc5ccccc5)CCCCN4[C@H]3CO)cc2)cc1,0.84
COc1ccc2c3c([nH]c2c1)[C@H](CO)N(Cc1ccccc1)CC31CCN(C(=O)NC(C)C)CC1,-1.8
CN(C)CC#Cc1ccc([C@@H]2[C@@H](CO)N3C(=O)CN(C(=O)c4cccc(F)c4)C[C@@H]23)cc1,0.49
SMILES,IDE exosite inh
COc1cccc(-c2ccc([C@@H]3[C@H]4CN(C(=O)c5ccncc5)CC(=O)N4[C@H]3CO)cc2)c1,-11*
COc1cccc(-c2ccc([C@@H]3[C@@H](CO)N4CCCCN(CC5CC5)C[C@H]34)cc2)c1,-1.8
COc1ccc(C#Cc2ccc([C@H]3[C@H](CO)N4C(=O)CN(C(=O)C5CCOCC5)C[C@@H]34)cc2)cc1,-1.1
CCC(=O)N1CC(=O)N2[C@H](C1)[C@H](c1ccc(C#Cc3cccc(F)c3)cc1)[C@@H]2CO,-8.1*
N#C[C@H]1[C@@H](c2ccc(C#CC3CCCCC3)cc2)[C@H](CO)N1C(=O)c1cccc(F)c1,1.8
C/C=C/c1ccc([C@H]2[C@@H](CO)N(c3ncc(CC)s3)[C@H]2C#N)cc1,1.3
COc1ccc(NC(=O)N2CC(=O)N3[C@@H](CO)[C@H](c4ccc(C5=CCCC5)cc4)[C@@H]3C2)cc1,-0.8
O=C(C1CC1)N1CC(=O)N2[C@@H](CO)[C@H](c3ccc(C#Cc4cccc(F)c4)cc3)[C@@H]2C1,-5.8*
Cc1ccccc1-c1ccc([C@H]2[C@@H](CO)N3C(=O)CN(C(=O)Cc4ccccn4)C[C@@H]23)cc1,-17*
O=C(Nc1ccc2c(c1)[C@@H]1C[C@@H](CC(=O)N3CCc4ccccc4C3)O[C@@H](CO)[C@@H]1O2)c1ccc2c(c1)OCO2,-0.93
CCCN1CCC2(CC1)CN(Cc1ccc3c(c1)OCO3)[C@H](CO)c1[nH]c3cc(OC)ccc3c12,-0.73
COC(=O)[C@@H]1[C@@H](CO)[C@@H]2Cn3c(ccc(-c4ccncc4)c3=O)[C@@H]2N1Cc1ccccc1F,0.086
COc1ccc(C#Cc2ccc([C@@H]3[C@@H](CO)N4CCCCN(C(=O)Nc5ccccc5)C[C@@H]34)cc2)cc1,2.1
O=C(Nc1ccc2c(c1)[C@@H]1C[C@H](CC(=O)N3CCCCC3)O[C@H](CO)[C@@H]1O2)NC1CCCCC1,0.99
COCC#Cc1ccc([C@@H]2[C@H]3CN(C(=O)CN4CCOCC4)CC(=O)N3[C@H]2CO)cc1,-0.13
CCCC#Cc1ccc([C@H]2[C@H](CO)N3C(=O)CN(C(=O)c4ccccn4)C[C@@H]23)cc1,1.1
COc1ccc(NC(=O)N2CC(=O)N3[C@@H](CO)[C@@H](c4ccc(C#CCC5CCCC5)cc4)[C@@H]3C2)cc1,1.3
CO[C@H](CN(C)Cc1cc(F)ccc1F)[C@@H](C)CN([C@H](C)CO)S(=O)(=O)c1ccc(C)cc1,0.31
COCC#Cc1ccc([C@H]2[C@@H](CO)N3C(=O)CN(C(=O)Nc4ccccc4F)C[C@H]23)cc1,1.5
O=C1CNC[C@@H]2[C@@H](c3ccc(C4=CCCCC4)cc3)[C@H](CO)N12,0.49
N#C[C@@H]1[C@H](c2ccccc2)[C@H](CO)N1C(=O)Cc1ccccc1,0.48
C/C=C/c1ccc([C@@H]2[C@@H](CO)N3C(=O)CN(C(=O)Cc4cccnc4)C[C@@H]23)cc1,3.2
O=C(c1ccc(F)cc1)N1CC(=O)N2[C@H](CO)[C@H](c3ccc(/C=C/c4ccccc4)cc3)[C@@H]2C1,1.2
O=S(=O)(c1cccs1)N1CCCCN2[C@H](CO)[C@H](c3ccc(Br)cc3)[C@@H]2C1,2.6
CC(C)CC#Cc1ccc([C@@H]2[C@@H](CO)N3C(=O)CN(C(=O)c4ccc5c(c4)OCO5)C[C@H]23)cc1,1.5
SMILES,IDE exosite inh
COc1ccccc1NC(=O)N1CC(=O)N2[C@H](CO)[C@H](c3ccc(C#Cc4ccc(F)cc4)cc3)[C@@H]2C1,4.6
COCC(=O)N1CCCCN2[C@H](C1)[C@H](c1ccc(C#Cc3ccc(OC)cc3)cc1)[C@@H]2CO,1.8
O=C(c1cccnc1)N1CC(=O)N2[C@@H](CO)[C@@H](c3ccc(-c4ccccc4F)cc3)[C@@H]2C1,0.48
CCC(=O)N1CC(=O)N2[C@H](C1)[C@H](c1ccc(-c3ccccc3F)cc1)[C@@H]2CO,-3.5*
CCCNC(=O)N(C)C[C@@H]1Oc2ncc(C#CC3CCCCC3)cc2C(=O)N([C@H](C)CO)C[C@@H]1C,0.47
Cc1cccc(-c2ccc([C@H]3[C@H](CO)N4C(=O)CN(C(=O)c5cnccn5)C[C@@H]34)cc2)c1,-14*
COc1ccccc1-c1ccc([C@@H]2[C@@H](C#N)N(C(=O)c3cccnc3)[C@@H]2CO)cc1,-34*
O=C(CC1CC1)N1CC(=O)N2[C@H](CO)[C@@H](c3ccc(C#Cc4ccccc4)cc3)[C@@H]2C1,-7.7*
CS(=O)(=O)N1CC(=O)N2[C@H](CO)[C@@H](c3ccc(C#Cc4cccc(F)c4)cc3)[C@H]2C1,-1.1
CN(C)C(=O)c1ccc(-c2ccc(C3[C@@H]4CN(Cc5cccnc5)C[C@H]3N4)cc2)cc1 (stereo not given in full),1.2

# Compound activity (PubChem)
